Bioassay records as filed in PubChem BioAssay.
HP1b binding inh = blocks HP1-beta chromodomain binding to methylated histone tails; P83916; AlphaScreen HP1-beta / biotin-H3K9me3 peptide binding; Potency, µM (doses to about 114 µM), for the others: at the highest dose activity change, negative = inhibition, usual class: inhibitors; 0.56% of 390,000 active; AID 540317; further: potency means the concentration at half of the fitted maximal effect; nearly all actives have a fitted effect of over 70% in size
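Compound inhibition of the preformed complex between 50 nM HP1-beta and 50 nM biotinylated H3K9me3 peptide was read by AlphaScreen. Buffer was PBS pH 7.4 with 0.01% Tween-20. Incubations ran 30 min at room temperature, with 10 ug/mL donor/acceptor beads.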
CtBP-E1A blk = CtBP/E1A binding inhibition; activity change, % (test concentration not listed); AID 651724; 0.49% of 340,000 active; AlphaScreen GST-E1A/His-CtBP binding, 1536-well; hits give low values; in the data active means activity change below about -65%; inconclusive means mostly about -30% to -63%; further: on the % scale 0 is the no-effect control and ±100 the full control effect
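Homogeneous bead-based format: GST-tagged E1A captured on glutathione donor beads, His-tagged CtBP on nickel acceptor beads; compounds precede bead addition by 2 h at 37 °C.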
JMJD2A Tudor = JMJD2A Tudor domain (human) inhibition. 4.4% of 390,000 active. Potency, µM (doses to about 114 µM), without a hit: at the highest dose activity change, negative = inhibition, actives largely listed as inhibitors. AlphaScreen JMJD2A-Tudor / H3K4me3 peptide binding. O75164; further: potency means the concentration at half of the fitted maximal effect; on the % scale 0 is the no-effect control and ±100 the full control effect; nearly all actives have a fitted effect of over 50% in size
Target sequence (O75164 whole entry, looked up, the tested form may be a part): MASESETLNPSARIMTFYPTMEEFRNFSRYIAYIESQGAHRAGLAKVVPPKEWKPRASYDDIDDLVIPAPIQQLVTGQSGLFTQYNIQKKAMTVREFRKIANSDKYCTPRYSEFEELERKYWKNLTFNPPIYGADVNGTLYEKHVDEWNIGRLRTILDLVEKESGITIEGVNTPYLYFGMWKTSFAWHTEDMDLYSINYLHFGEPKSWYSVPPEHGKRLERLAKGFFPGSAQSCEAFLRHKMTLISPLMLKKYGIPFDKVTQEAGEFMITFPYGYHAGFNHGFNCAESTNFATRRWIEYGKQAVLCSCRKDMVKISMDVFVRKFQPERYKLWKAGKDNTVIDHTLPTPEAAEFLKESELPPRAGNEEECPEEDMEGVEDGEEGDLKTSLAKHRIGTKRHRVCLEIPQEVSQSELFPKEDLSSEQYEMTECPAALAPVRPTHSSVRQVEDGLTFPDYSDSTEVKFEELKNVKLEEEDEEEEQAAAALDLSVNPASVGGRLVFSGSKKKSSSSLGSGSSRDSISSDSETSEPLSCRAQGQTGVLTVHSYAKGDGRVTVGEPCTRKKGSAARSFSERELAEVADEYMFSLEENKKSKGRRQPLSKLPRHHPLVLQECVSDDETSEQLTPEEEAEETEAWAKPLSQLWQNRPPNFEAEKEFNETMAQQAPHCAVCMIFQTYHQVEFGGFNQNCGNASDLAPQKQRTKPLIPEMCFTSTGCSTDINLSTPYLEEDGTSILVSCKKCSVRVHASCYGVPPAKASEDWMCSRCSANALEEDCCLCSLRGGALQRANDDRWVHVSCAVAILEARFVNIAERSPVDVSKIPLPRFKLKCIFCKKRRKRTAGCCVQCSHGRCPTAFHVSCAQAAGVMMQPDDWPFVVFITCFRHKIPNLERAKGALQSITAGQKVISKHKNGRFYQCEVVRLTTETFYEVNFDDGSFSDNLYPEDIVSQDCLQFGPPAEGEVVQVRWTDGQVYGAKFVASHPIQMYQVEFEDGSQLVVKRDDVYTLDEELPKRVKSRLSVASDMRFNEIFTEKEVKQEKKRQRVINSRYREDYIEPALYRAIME
G9a inh = inhibitors of human histone lysine methyltransferase G9a; Q96KQ7; G9a H3K9 monomethylation, AlphaScreen, 2 h; Potency, µM (highest dose often 102 µM), for the others: top-dose activity, negative = inhibition, most hits filed as inhibitors; 8.8% of 350,000 active; AID 504332; further: potency means the concentration at half of the fitted maximal effect; on the % scale 0 is the no-effect control and ±100 the full control effect; nearly all actives have a fitted effect of over 75% in size
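AlphaScreen read-out: biotin-H3K9 peptide (500 nM) methylation by 20 nM enzyme with 20 uM SAM, 2 h at room temperature after 15 min compound preincubation; anti-monomethyl H3K9 antibody plus donor/acceptor beads, 10 min dark.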
Six1-Eya2 inh = Six1/Eya2 interaction inhibition. Q15475+O00167. AlphaScreen GST-Six1/His-Eya2 binding, biochemical; hits give low values. activity change, % (test concentration not listed). 0.56% of 360,000 active. AID 651725; in the data active means activity change below about -65%; inconclusive means mostly about -30% to -63%; further: on the % scale 0 is the no-effect control and ±100 the full control effect
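Compounds are tested against tagged Six1 and Eya2 proteins bridged by glutathione donor and nickel acceptor beads; after a one-hour incubation at 37 °C without light, AlphaScreen emission is recorded.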
BAZ2B inh = BAZ2B (human) inhibition | 4.4% of 360,000 active | Q9UIF8 | AlphaScreen BAZ2B-H3K14Ac peptide displacement | Potency, µM (doses to about 114 µM), for the others: at the highest dose activity change, negative = inhibition, hits mostly inhibitors; further: potency means the concentration at half of the fitted maximal effect; on the % scale 0 is the no-effect control and ±100 the full control effect; nearly all actives have a fitted effect of over 60% in size
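Complex of BAZ2B and biotin-H3K14Ac (50 nM apiece) forms over 30 min at RT, then faces library compounds up to 110 uM for another 30 min; AlphaScreen beads added, 20 min dark incubation, luminescence read.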
Numbers without * were called inactive; u = inconclusive; x = no result given; [ ] = dose if it differs, or a comment. Sampled rows, rich in hits. Any-hit rate of the full collection: about 10%. Unless noted, the call rests on the fitted dose curve; in most records, active means well fitted inhibition curve with a large enough effect; inconclusive means small, poorly fitted or top-dose-only effect; inactive means no such curve, though single readings can be large or run the other way.

SMILES	HP1b binding inh	CtBP-E1A blk	JMJD2A Tudor	G9a inh	Six1-Eya2 inh	BAZ2B inh
COCCCNC(=O)C(=O)C1C(=O)Nc2ccccc21 (configuration not stated)	3.1%	0.0	-28.7%	39.8µM*	3.6	-35.1%
CN(C)c1ccc(/C=N/Nc2ccc(-n3ccnc3)nn2)cc1	-0.7%	-7.5	u	u	0.0	17.8µM*
O=C(c1cnn2c1NC(c1ccc(Br)cc1)CC2C(F)(F)F)N1CCN(C23CC4CC(CC(C4)C2)C3)CC1 (configuration not stated)	10.1%	-5.3	-19.4%	28.2µM*	-11.3	-29.6%
CC1CCCCN1S(=O)(=O)c1ccc(C(=O)N(CCCN(C)C)c2nc3ccc(Br)cc3s2)cc1 (configuration not stated)	-17.1%	u	44.7µM*	x	u	u
COc1cccc(CNC(=O)c2cnc3c(-c4ccc(F)cc4)c(C)nn3c2C)c1	26.5%	x	5.0%	8.9%[59 µM]	x	-3.7%
Cc1cc(C)n(-c2nc3ccccc3s2)n1	157.5%	0.0	86.9%	83.0%	26.4	110.5%
CCNc1ccc(S(=O)(=O)N(C)C)cc1NCC(=O)Nc1c(F)cccc1F	19.1%	-6.9	-16.4%	20.8%[59 µM]	-1.5	0.1%
COC(=O)c1cc(=O)nc(NN=Cc2ccc(OC)cc2)s1	x	5.2	x	x	5.2	x
O=C(Nc1ccc(NC(=O)c2ccc(Br)cc2)c(Cl)c1)c1ccc(Br)cc1	22.3%	x	-19.9%	-7.3%[59 µM]	x	-3.6%
CC12CCC=CC1C(c1ccc(/C=C/c3ccccc3)cc1F)N(Cc1ccccc1)C2=O (configuration not stated)	14.1%	x	-18.6%	x	x	x
COc1ccc(Nc2cc(C)nc(-n3nc(C)cc3C)n2)cc1Cl	10.1%[57 µM]	x	u	25.4%[59 µM]	x	6.31µM*
COC(=O)c1[nH]c2ccc(F)cc2c1NC(=O)CCN1CCN(Cc2ccc3c(c2)OCO3)CC1	32.6%	-4.3	-18.6%	-20.5%	-9.1	9.6%
CCOC(=O)C1(C)NC(c2ccccc2F)C2C(=O)N(c3cccc(C(C)=O)c3)C(=O)C21 (configuration not stated)	u	-1.5	35.5µM*	13.2%	9.2	18.7%
C=CCSc1nnc(-c2cccc3ccccc23)o1	52.4%	x	12.6µM*	x	x	x
Cc1ccc(NC(=O)c2c(C)nc3sc(C(=O)Nc4ccc(F)cc4)c(N)c3c2-c2ccc(Cl)cc2)c(C)c1	40.3%	x	-5.5%	9.5%[59 µM]	x	5.9%
Cc1cc2c(c(/C=C/C(=O)c3ccccc3)c1)OC1(C=C2)Oc2ccccc2C(=O)N1C (configuration not stated)	16.3%	0.0	-33.2%	50.1µM*	-0.1	u
CC(C)(C)n1nc2c(c1NC(=O)Cc1ccc(F)cc1)CSC2	26.6%	-2.4	-21.4%	44.7µM*	3.9	7.5%
Clc1cccc(Cc2c(-c3ccco3)nc3ccc(Cl)cn23)c1	x	3.4	x	x	u	x
Cc1cccc(NC(=O)CN2C(=O)C(c3ccccc3)=NC23CCC(C)CC3)c1 (configuration not stated)	26.4%	x	-8.7%	5.1%[59 µM]	x	-1.2%
C=CCn1c(Cc2cccc3ccccc23)n[nH]c1=S	-6.6%	2.7	50.1µM*	2.24µM*	2.7	-23.8%
Nc1c(C(=O)Nc2cccc(F)c2)c2ccccn2c1C(=O)c1ccccc1	14.5%	x	-9.1%	0.6%[59 µM]	x	-2.2%
CCOc1ccc(-c2cc(C(=O)N3CCN(S(=O)(=O)c4cc(Cl)ccc4OC)CC3)[nH]n2)cc1	4.3%	x	-12.5%	-28.3%[59 µM]	x	-1.4%
N#Cc1ccc(-n2nccc2-c2cnc3n(c2=O)CCS3)cc1	-11.1%	-0.8	50.1µM*	-7.4%[12.7 µM]	3.1	8.4%
COC(=O)CSC1=C(C#N)C(c2ccc(Cl)cc2)C(C(=O)OC)C(=O)N1 (configuration not stated)	-14.7%	-4.8	-20.1%	44.7µM*	-4.2	1.5%
Fc1ccc(CN2CCSCC2)cc1Br	u	-12.0	3.16µM*	8.91µM*	-7.2	50.1µM*
COc1ccc(S(=O)(=O)Nc2c(F)cccc2F)cc1	50.1µM*	6.1	25.1µM*	-4.3%	6.0	-14.5%
CN(C(=O)c1ccc2c(c1)N(Cc1ccccc1F)C(=O)c1ccccc1S2)C1CCCCC1	15.1%	x	-18.9%	u	x	-10.6%
O=C(C1=C[C@@H]2[C@H]3C(=O)N(c4cccc(Cl)c4)C(=O)[C@H]3[C@@H](C(=O)c3ccc(Cl)cc3)N2C=C1)c1ccccc1	-21.0%	0.4	u	3.16µM*	-7.0	-8.7%
Cc1cc(/C=C2\NC(=S)N(C)C2=O)ccc1N1CCCC1	21.8%	0.5	89.1µM*	3.2%	-12.3	39.8µM*
